# Assay results: paper PMC5540273 (PLoS ONE, 2017)
# Assays:
# Details in all cases: concentration: 1 μM, replicates: in singlicate; n = 1
# CLK2 = system: CLK2
# CLK3 = system: CLK3
# CLK4 = system: CLK4
# CSF1R-autoinhibited = system: CSF1R-autoinhibited
# CSF1R = system: CSF1R
# CSK = system: CSK
# CSNK1A1L = system: CSNK1A1L
# CSNK1A1 = system: CSNK1A1
# CSNK1D = system: CSNK1D
# CSNK1E = system: CSNK1E
# 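Note: KINOMEscan kinase panel screen.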
Structure (SMILES),%Inh (CLK2) [%],%Inh (CLK3) [%],%Inh (CLK4) [%],%Inh (CSF1R-autoinhibited) [%],%Inh (CSF1R) [%],%Inh (CSK) [%],%Inh (CSNK1A1L) [%],%Inh (CSNK1A1) [%],%Inh (CSNK1D) [%],%Inh (CSNK1E) [%]
O=C(Nc1n[nH]c2cc(-c3ccoc3)ccc12)C1CC1 [SB-738481],73,13,9,0,2,0,5,0,2,0
CN(c1ccc(NC(=O)Nc2cc(C(F)(F)F)ccc2F)cc1)c1ccnc(Nc2ccc(S(N)(=O)=O)cc2)n1 [GW809893],13,0,16,0,25,9,9,15,0,1
Cl.c1ccc(-c2ccc3c(Nc4ccc5[nH]ccc5c4)ccnc3c2)nc1 [GW440138],0,8,19,36,75,0,0,0,13,27
Clc1ccc(-c2nn3ncccc3c2-c2ccnc(Nc3ccc4c(c3)OCCO4)n2)cc1 [GW829116],0,0,0,0,87,0,17,77,94,98.6
Fc1ccc(-c2ncn(C3CCNCC3)c2-c2ccnc(Oc3ccc(-c4ccccc4)cc3)n2)cc1 [SB-245391],11,32,0,8,12,14,71,93.9,96.2,99.5
Cc1cccc(NC(=O)Nc2ccc(Oc3ncnc4ccn(C)c34)cc2)c1,0,0,8,48,99.9,0,0,0,0,11
Cl.NC(=O)c1cccc(Nc2nccc(Nc3ccc(Oc4c(Cl)cccc4Cl)c(Cl)c3)n2)c1 [GW659009],0,0,34,0,10,0,0,13,0,0
Nc1ncc(-c2ccc3nccc(-c4ccncc4)c3c2)cc1S(=O)(=O)N1CCOCC1 [GSK1627798],72,55,54,0,3,0,7,3,37,42
COc1cc(Nc2nccc(-c3c(-c4cccc(NC(=O)c5c(F)cccc5F)c4)nn4ncccc34)n2)cc(OC)c1OC [GSK327238],0,0,2,55,100,98.1,7,0,23,94.7
CCc1ccc(-c2ccc3c(c2)-c2c(cnn2C)S(=O)(=O)N3C)cc1,13,0,10,9,3,0,0,0,0,1
c1ccc(Oc2ccc(Nc3ccnc4cc(-c5ccc(CNCCN6CCOCC6)o5)ccc34)cc2)nc1 [GW567145],0,0,0,40,68,77,0,0,0,0
COc1cc(Nc2nccc(N3CCC(NC(=O)c4cc5ccccc5s4)C3)n2)cc(OC)c1OC (stereo not drawn) [GSK1379760],0,0,13,23,18,0,0,41,10,0
COc1cccc(C(=O)Nc2cccc(Oc3ccc4nc(NC(=O)C5CC5)cn4n3)c2)c1,16,5,0,94.2,100,17,17,29,1,19
CNC(=O)c1ccccc1Nc1nc(Nc2ccc(N3CCOCC3)cc2)ncc1Cl.Cl [GSK1576028],97.1,90,98.8,89,97.5,85,68,30,36,13
COc1cccc(C2=C(Nc3ccc(Cl)c(C(=O)O)c3)C(=O)NC2=O)c1 [SB-390769],6,0,17,13,0,0,5,0,8,13
CCCCc1nn2ncccc2c1-c1ccnc(Nc2ccc(N3CCN(C)CC3)cc2)n1 [GW684941],3,0,0,73,99.9,7,46,93.1,90.9,99.4
O=C(Nc1n[nH]c2nc(-c3ccc(O)cc3)ccc12)C1CC1 [SB-710363],21,10,15,0,0,0,10,0,0,12
Cc1occc1-c1ncc(OC[C@@H](N)Cc2c[nH]c3ccccc23)cc1-c1ccc2[nH]nc(C)c2c1.O=C(O)C(F)(F)F [GSK682037],63,25,9,0,1,0,97.3,97,97.8,99.9
CC(C)(C)c1ccc2nccc(Nc3cccc(O)c3)c2c1 [GW856795],0,0,0,54,12,0,0,26,0,0
CCn1c(-c2nonc2N)nc2c(C#CC(C)(C)O)ncc(OCCCCN)c21.O=C(O)C(F)(F)F.O=C(O)C(F)(F)F [GSK507274],69,11,43,0,21,0,18,19,29,38
COc1ccc(CNC(=O)NC2CCN(c3ccnc(Nc4ccc(F)cc4)n3)CC2)cc1 [GSK1379788],0,11,0,19,8,0,9,0,42,63
Oc1cc(Nc2ccnc3cc(I)ccc23)ccc1F [GW552771],51,0,9,23,23,0,16,0,20,16
C[C@@H]1CC[C@@H](C(=O)Nc2ccccc2)CN1c1cc(-c2ccc3c(N)n[nH]c3c2)nc(N)n1 [GSK2286062],13,0,16,10,0,0,6,0,20,0

Structure (SMILES),%Inh (CLK2) [%],%Inh (CLK3) [%],%Inh (CLK4) [%],%Inh (CSF1R-autoinhibited) [%],%Inh (CSF1R) [%],%Inh (CSK) [%],%Inh (CSNK1A1L) [%],%Inh (CSNK1A1) [%],%Inh (CSNK1D) [%],%Inh (CSNK1E) [%]
Cl.Cl.NCC(C(=O)Nc1cc(Br)c(-c2ccnc3[nH]ccc23)s1)c1ccccc1 (stereo not drawn) [GSK1269851],100,39,61,0,28,0,19,0,35,28
CN1CCN(CCCNc2nccc(-c3c(-c4ccc(F)cc4)nn4cc(C(F)(F)F)ccc34)n2)CC1 [GW621581],15,0,22,0,0,0,12,83,90.6,92.9
Nc1ncnc2c1nc(-c1ccccc1)n2-c1ccccc1 [SKF-97293],28,25,20,22,7,22,0,0,10,23
COc1cc(Nc2ncc3c(C)nc(-c4cc5ccccc5[nH]4)n3n2)cc(OC)c1OC [GW869516],75,36,43,0,0,13,0,30,0,15
O=C(O)C(F)(F)F.O=C(O)C(F)(F)F.O=c1[nH]ccc2nc(N[C@@H]3CCCNC3)nc(Nc3ccc(S(=O)(=O)N4CCOCC4)cc3)c12 [GSK2177277],98.9,41,79,83,99.9,51,99.7,99.9,98.7,99.9
Cc1ccc(C(=O)N2CC[C@@H](O)C2)cc1-n1c(C)cc(OCc2ccc(F)cc2F)c(Br)c1=O,0,0,0,0,75,0,0,0,0,0
CSc1cccc2c(-c3ccncn3)c(-c3ccc(F)cc3)nn12 [GW514786],0,11,13,21,0,0,21,61,84,69
COc1cccc(-c2ccc3c(NC(=O)C4CC4)n[nH]c3n2)c1 [SB-710903],100,0,20,54,10,0,12,0,18,16
COC(=O)Nc1nc2cc(Oc3ccc(NC(=O)Nc4cc(C(F)(F)F)ccc4F)cn3)ccc2[nH]1.Cl.Cl [GW681170],8,0,61,0,67,0,0,0,6,0
CN1CCN(Cc2cccc(-c3ccc4c(Nc5ccc(Oc6ccccc6)cc5)ccnc4c3)c2)CC1 [GW578342],6,0,0,43,5,76,0,0,0,2
Cl.Cl.NCC(NC(=O)c1cc(-c2ccccc2)c(-c2ccnc3[nH]ccc23)s1)c1ccccc1 (stereo not drawn) [GSK1321561],0,49,19,0,0,0,97.1,95.7,98,99.9
COc1ccc(Nc2nccc(N3CCC(NC(=O)Nc4cccc(OC)c4)C3)n2)cc1 (stereo not drawn) [GSK1379742],0,39,9,0,0,0,19,0,1,34
COc1cc(Nc2nccc(N3CCC(NC(=O)Nc4cccc(C(C)=O)c4)C3)n2)cc(OC)c1OC (stereo not drawn) [GSK1379753],0,11,0,0,31,0,0,0,3,18
O=C(Nc1cccc(-c2nn3ccccc3c2-c2ccnc(Nc3cccc(F)c3)n2)c1)c1c(F)ccc(F)c1Cl [GSK357952],0,0,11,0,93.3,20,7,2,0,40
Cc1ccc(C(=O)Nc2ccc(Nc3ccnc4cc(-c5nccs5)ccc34)cc2O)cc1.Cl [GW494702],0,0,0,44,20,30,14,0,97.1,8
CN(C)S(=O)(=O)c1cc(-c2ccc3nccc(-c4cccc(S(N)(=O)=O)c4)c3c2)cnc1N [GSK1669921],86,21,54,0,7,0,14,49,0,33
Cl.Cl.NCC(NCc1ccc(-c2ccnc3[nH]ccc23)s1)c1ccccc1 (stereo not drawn) [GSK1321565],43,45,88,19,50,0,16,10,26,64
Nc1ncc(-c2cccnc2)c2scc(-c3ccc4c(c3)CCN4C(=O)Cc3ccccc3)c12 [GSK683281],0,19,18,5,99.2,23,21,4,13,35
O=C(Nc1cccc(-c2nn3ccccc3c2-c2ccnc(Nc3cccc(C(F)(F)F)c3)n2)c1)c1c(F)cccc1F [GSK292658],0,0,8,0,89,31,5,16,2,46
COC(=O)Nc1nc2ccc(Oc3ccc(NC(=O)Nc4cc(C(F)(F)F)ccc4F)cc3)cc2n1C.Cl [GW692089],0,0,0,0,86,0,0,0,0,0
Cc1ccc(S(=O)(=O)Nc2ccc(Nc3nccc(Nc4cccc5[nH]ncc45)n3)cc2)cc1 [GSK581271],0,13,87,0,22,0,5,0,46,36
COCCOCCOc1cc2ncc3c4ccc(C#N)cc4[nH]c3c2cc1OC,67,14,76,97.4,50,10,8,5,0,2
